Bioassay records as filed in PubChem.
NR5A2 inv ag = LRH-1 (NR5A2) inverse agonists, primary screen, cell-based, luminescence, HEK293T, StAR-luciferase reporter; LRH-1 transfected, 24 h; inhibition, % at 3.6 µM; 0.13% of 360,000 active; AID 602396, 2012;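 active = inhibition above the mean inhibition of all tested compounds plus 3 SD, cut at about 73% in these data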;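 also: 0% = DMSO wells and 100% = reporter-only cells lacking LRH-1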
NR2F2 inh = NR2F2 transcriptional activity inhibitors, primary screen, cell-based, luciferase reporter, HEK293T, luminescence; COUP transcription factor 2 (Homo sapiens), P24468; AID 686940, 2013; inhibition, % at 8.6 µM; HEK293T NGFI-A luciferase reporter; 0.7% of 370,000 active;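 active = inhibition above a per-plate cutoff, mean inhibition of test wells between control levels plus 3 SD, cut at about 38% in these data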;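 also: cells cotransfected with COUP-TFII expression vector driving the NGFI-A reporter; 0% = median of COUP-TF2 test wells and 100% = reporter-only cells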
Target sequence (P24468 whole entry, looked up): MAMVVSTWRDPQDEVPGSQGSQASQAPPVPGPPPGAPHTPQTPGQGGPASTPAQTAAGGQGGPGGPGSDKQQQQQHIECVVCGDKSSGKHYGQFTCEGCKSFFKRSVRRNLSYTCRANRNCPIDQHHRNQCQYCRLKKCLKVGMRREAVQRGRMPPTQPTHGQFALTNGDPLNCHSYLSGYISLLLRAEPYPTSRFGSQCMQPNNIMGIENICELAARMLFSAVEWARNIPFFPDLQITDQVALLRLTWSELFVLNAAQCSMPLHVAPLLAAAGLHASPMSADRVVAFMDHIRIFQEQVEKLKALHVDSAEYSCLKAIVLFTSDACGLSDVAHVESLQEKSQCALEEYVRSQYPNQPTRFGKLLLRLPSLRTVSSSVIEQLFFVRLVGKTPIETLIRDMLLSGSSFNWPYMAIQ
SRC1 inh = SRC1 coactivator transcriptional activity inhibitors, primary screen, cell-based, luminescence. HEK293 GAL4-SRC1 luciferase reporter. inhibition, % at 3.6 µM. 0.12% of 360,000 active. AID 588354, 2011;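 active = inhibition above the campaign mean plus 3 SD, with each screening campaign given its own cutoff, cut at about 60% in these data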;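 also: 0% = DMSO treated cells and 100% = gossypol at 36 µM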
SRC2 inh = inhibition of GAL4-SRC2 driven luciferase reporter, primary screen, SRC2 inhibitor project, cell-based, luminescence; Nuclear receptor coactivator 2 (Homo sapiens), Q15596; HEK293 GAL4-SRC2 luciferase reporter; inhibition, % at 9 µM; 0.17% of 370,000 active; AID 651957, 2012;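 active = inhibition above the mean inhibition of all tested compounds plus 3 SD, set per campaign, cut at about 52% in these data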;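 also: 0% = DMSO treated cells and 100% = cells given Gossypol at 36 µM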
NCOA3 inh = SRC3 coactivator transcriptional activity inhibitors, primary screen, cell-based, luminescence; Nuclear receptor coactivator 3 (Homo sapiens), Q9Y6Q9; HEK293 GAL4-SRC3 luciferase reporter; inhibition, % at 3.6 µM; 0.17% of 360,000 active;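 active = inhibition above a per-campaign cutoff, the mean of all compounds plus 3 SD, cut at about 60% in these data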;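 also: 0% = DMSO-treated cells and 100% = gossypol-treated cells at 36 µM; higher means less SRC3-driven luciferase light from the GAL4 reporter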
Gli-Sufu block = Gli-Sufu pathway antagonists, primary screen, luciferase luminescence, Sufu-KO-LIGHT cells, uHTS | Sufu-KO-LIGHT fibroblasts, Gli luciferase reporter luminescence | inhibition, % at 5 µM | 0.74% of 340,000 active;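 active = inhibition above about 55%, limit read from the data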;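 also: 0% = DMSO-treated cells and 100% = wells with medium but no cells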
Gli antag conf = Gli-SUFU pathway antagonists, confirmation, single concentration, luciferase luminescence, Sufu-KO-LIGHT cells; AID 602428, 2012; shares compounds with Gli-Sufu block; Gli luciferase reporter; 40% of 2,500 active; inhibition, % at 5 µM;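 active = mean inhibition at 5 µM reaching about 45%, limit read from the data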;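 also: plate controls were DMSO-treated cells for no effect and wells lacking cells for full effect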
SufuKO cytotox = cytotoxicity in Sufu-KO-LIGHT cells, confirmation, cytotoxicity control for Gli-SUFU antagonist project, cell-based, ATP luminescence, single concentration; 32% of 2,500 active; cytotoxicity, % at 5 µM; shares compounds with Gli-Sufu block;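 active = mean cytotoxicity at 5 µM above about 25%, limit read from the data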;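 also: cells exposed to compound overnight for roughly 16 to 18 hours; plate controls were DMSO wells with cells for no effect and medium without cells for full effect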
Wnt3a counter = Wnt3a reporter signal inhibition, confirmation, counter-screen for Gli-SUFU antagonist project, Wnt-LIGHT cells, luminescence, single concentration; inhibition, % at 6.25 µM; shares compounds with Gli-Sufu block; AID 651995, 2013; Wnt3a-driven luciferase reporter; 20% of 2,500 active;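 active = mean inhibition above about 25%, limit read from the data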
Starred values were filed as active, the others as inactive; x = not tested or not shown. A selection: hits, their analogues and other compounds. The true share with any hit is near 1.3%.

SMILES | NR5A2 inv ag | NR2F2 inh | SRC1 inh | SRC2 inh | NCOA3 inh | Gli-Sufu block | Gli antag conf | SufuKO cytotox | Wnt3a counter
O=C(NCCCN1CCOCC1)c1ccc(S(=O)(=O)Nc2ccccc2F)cc1 | 2 | 0 | 8 | 9 | 6 | 90* | 14 | 2 | -20
COC(=O)c1ccc2c(c1)C(NC(C)=O)CCc1cc(OC)c(OC)c(OC)c1-2 (stereo unspecified) | 26 | -79 | -17 | 18 | 11 | 65* | 60* | 57* | 14
COc1ccc(NC(=S)N2CCC(Cc3ccccc3)CC2)cc1 | 8 | -7 | -3 | 15 | 12 | 62* | 45 | 10 | 13
CC(C)n1c(NCCc2ccccc2)nc2c1c(=O)n(C)c(=O)n2C | 0 | 19 | 18 | 5 | 41 | 51 | 59* | 38* | -5
O=C([C@@H]1C[C@H]1c1ccccc1)N1CC[C@H]2[C@H](CCCN2Cc2ccc(F)cc2)C1 | x | 14 | x | -8 | x | x | x | x | x
O=C(c1cc(-c2ccco2)nc2ccccc12)N1CCN(c2ccc(F)cc2)CC1 | -8 | -2 | -16 | 13 | -38 | 64* | 21 | 34* | -42
COc1ccc(/C=C2\CC3(OC(=O)C4CCCC4)CCCN2C3)cc1 (stereo unspecified) | x | -9 | x | -39 | x | x | x | x | x
C[C@H](NC(=O)C[C@@H]1C[C@@H]2c3cc(NC(=O)C4CCC4)ccc3O[C@@H]2[C@@H](CO)O1)c1ccccc1 | x | 11 | x | -38 | x | x | x | x | x
Nc1ccc(Oc2c(Cl)cccc2Cl)nc1 | -10 | -5 | 7 | 1 | 5 | -3 | x | x | x
CC(C)(C)C(=O)Nc1cc(S(=O)(=O)N2CCCCC2)ccc1N1CCCCC1 | 9 | 17 | -5 | 17 | 17 | 55 | 27 | 0 | -18
Cc1cc2cc3c(cc2n2c(SCC(=O)Nc4nc(-c5ccccc5)cs4)nnc12)OCO3 | x | 18 | x | x | x | x | x | x | x
COc1cccc(N(CC(=O)Nc2cccc(C(C)=O)c2)S(C)(=O)=O)c1 | 6 | -8 | 10 | -3 | 6 | 77* | 12 | 16 | -21
Oc1ccc(CN2CCN(c3ccccc3)CC2)c2cccnc12 | 11 | x | -1 | x | 12 | 12 | x | x | x
O=C(NC1CCCCN(Cc2cccc(F)c2)C1=O)c1cccc(C(F)(F)F)c1 (stereo unspecified) | x | -3 | x | 2 | x | x | x | x | x
CCCCOC(=O)C[N+](C)(C)CCOC1CC2CCC1(C)C2(C)C (stereo unspecified) | 8 | -2 | 11 | 17 | 9 | 69* | 72* | 37* | 2
O=C(Nc1ccc(S(=O)(=O)N2CCCC2)cc1)c1cnccn1 | 9 | 12 | 5 | 5 | 1 | 3 | x | x | x
Cc1ccc(-c2cc(-c3nnc(SCC(=O)N4c5ccccc5Sc5ccc(Cl)cc54)n3N)[nH]n2)cc1 | x | -14 | x | 5 | x | x | x | x | x
O=S(=O)(c1ccc2c(c1)C(=NO)c1cc(S(=O)(=O)N3CCCCC3)ccc1-2)N1CCCCC1 | 14 | 7 | -1 | -22 | 6 | 95* | 93* | 71* | 104*
COC(=O)[C@]12C[C@H](CC(=O)NCc3cccc4ccccc34)C(=O)N(Cc3ccco3)C1=C[C@H](C(C)(C)C)O[C@@H]2C | x | 1 | x | 19 | x | x | x | x | x
Cc1nc2ncccn2c1-c1csc(Nc2ccc(O)cc2)n1 | 16 | -85 | -34 | -31 | 1 | 55* | 52* | 19 | -35
Cn1c(/C=C/c2ccccc2)nc2ccccc2c1=O | -41 | 0 | -91 | -26 | -49 | 24 | x | x | x
